Source: PubChem BioAssay (NCATS)
Records with an inconclusive call do not appear. Active and inactive are the calls of the source. Calls come from the whole dose curve; as a rule, active = well fitted cell-killing curve with a large enough effect; inconclusive = small, poorly fitted or top-dose-only effect; inactive = flat fitted curve, though single readings scatter.

Assay: qHTS assay to identify small molecule inhibitors of chordoma cells - UCH-2 (AID 1259356)
Details: UCH-2 chordoma viability, CellTiter-Glo ATP luminescence, 48 h; series mostly up to 46.1 µM
Text: NIH Chemical Genomics Center [NCGC]
Chordoma is a rare and slow growing tumor that can occur anywhere along the spine, from the base of the skull to the tailbone. Current treatment options for chordoma is surgery and radiation therapy for those who are not candidates for surgery. But chordomas tend to return in the same location or surrounding areas of the original tumor after surgery and/or radiation. Chemotherapy can slow down the progression of the tumor. As chordoma is slow growing, the general cytotoxic agents that kill fast growing cells are ineffective, and some patients have been reported to respond to molecularly targeted drugs.
NCATS Pharmaceutical Collection (NPC) containing approximately 3000 clinically approved and investigational drugs were used to screen at 15 concentrations in a chordoma cell lines, UCH-2, to identify small molecule compounds that can inhibit chordoma cell growth.
NCGC Assay Protocol Summary:
Human chordoma cell line UCH-2 was dispensed at 800 per well in 4uL of culture medium into white solid bottom 1536-well plates (Corning Life Sciences, Corning, NY) using a Multidrop Combi (Thermo Scientific, Waltham, MA) dispenser. The assay plates were incubated at 37 C and 5% CO2 for an overnight, and then 23nL of compounds dissolved in DMSO and positive control were transferred using a Pintool station (Wako, San Diego, CA). Compound treatment was followed by the addition of 1uL of the combination compounds (1uM Auranofin, 500nM each of Camptothecin, Doxorubicin, Rubitecan, and Topotecan) and assay medium to each well of the assay plates using Flying Reagent Dispenser (FRD, Aurora Discovery, San Diego, CA). The assay plates were incubated at 37 C and 5% CO2 for 48hr. Then 5uL of CellTiter-Glo reagent (Promega Corporation, Madison, WI) was added to each well of the assay plates using FRD. After 30min incubation at room temperature, the luminescence signal was quantified using a ViewLux plate reader (PerkinElmer, Shelton, CT).

| Structure (SMILES) | outcome |
| --- | --- |
| Cc1c(O)cccc1C(=O)N[C@@H](CSc1ccccc1)[C@H](O)CN1C[C@H]2CCCC[C@H]2C[C@H]1C(=O)NC(C)(C)C | inactive |
| O=c1cc(CO)occ1O | inactive |
| CCCCOc1cc(C(=O)OCCN(CC)CC)ccc1N | inactive |
| CN(C)CCN(Cc1ccccc1)c1ccccn1 | inactive |
| C/C(=C(\CCOP(=O)(O)O)SC(=O)c1ccccc1)N(C=O)Cc1cnc(C)nc1N | inactive |
| Nc1ccc(S(=O)(=O)NC(=O)c2ccccc2)cc1 | inactive |
| COc1ccc2c(c1)C(=O)N(CCc1ccc(S(=O)(=O)NC(=O)NC3CCCCC3)cc1)C(=O)C2(C)C | inactive |
| COCCOC(=O)C1=C(C)NC(C)=C(C(=O)OC/C=C/c2ccccc2)C1c1cccc([N+](=O)[O-])c1 (stereo not given) | inactive |
| Cc1cc(CC(=O)O)n(C)c1C(=O)c1ccc(Cl)cc1 | inactive |
| O=C(Oc1ccccc1C(=O)O)c1ccccc1O | inactive |
| CCn1cc(C(=O)O)c(=O)c2cnc(N3CCNCC3)nc21 | inactive |
| CC1=C(/C=C/C(C)=C/C=C/C(C)=C/C(=O)O)C(C)(C)CCC1 | inactive |
| CC12CCC(CC1)C(C)(C)O2 | inactive |
| Nc1ccc(S(=O)(=O)Nc2ccc(Cl)nn2)cc1 | inactive |
| CCC(=O)c1ccc(O)cc1 | inactive |
| O=C(O)CN1C(=O)c2cccc3cccc(c23)C1=O | inactive |
| O=c1[nH]cnc2c1ncn2[C@@H]1O[C@H](CO)[C@@H](O)[C@H]1O | inactive |
| COC(=O)C1=C(C)NC(C)=C(C(=O)OC)C1c1ccccc1[N+](=O)[O-] | inactive |
| Cc1ncc(COP(=O)(O)O)c(C=O)c1O | inactive |
| Cn1c(=O)c2c(ncn2CC2OCCO2)n(C)c1=O | inactive |

| Structure (SMILES) | outcome |
| --- | --- |
| O=C1c2c(O)cccc2Cc2cccc(O)c21 | inactive |
| Cc1ncc([N+](=O)[O-])n1CC(O)CCl (stereo not given) | inactive |
| N[C@@H](CSSC[C@H](N)C(=O)O)C(=O)O | inactive |
| COc1ccc(Cl)cc1C(=O)NCCc1ccc(S(=O)(=O)NC(=O)NC2CCCCC2)cc1 | inactive |
| O=C(O)[C@@H]1CSCN1 | inactive |
| C=Cc1c(C)c2cc3[nH]c(cc4nc(cc5nc(cc1[nH]2)C(C)=C5CCC(=O)O)C(CCC(=O)O)=C4C)c(C)c3C=C | inactive |
| C[C@@H](O)[C@H](N)C(=O)O | inactive |
| CCCCCCCCCCCCCCCCCCOCC(O)CO (stereo not given) | inactive |
| Cc1cc(O)cc2c1O[C@](C)(CCC[C@H](C)CCC[C@H](C)CCCC(C)C)CC2 | inactive |
| CC(=O)O[C@@]12CO[C@@H]1C[C@H](O)[C@@]1(C)C(=O)[C@H](O)C3=C(C)[C@@H](OC(=O)[C@H](O)[C@@H](NC(=O)OC(C)(C)C)c4ccccc4)C[C@@](O)([C@@H](OC(=O)c4ccccc4)[C@H]21)C3(C)C | inactive |
| NC1[C@H]2CN(c3nc4c(cc3F)c(=O)c(C(=O)O)cn4-c3ccc(F)cc3F)C[C@@H]12 (stereo not given in full) | inactive |
| O=C(O)c1ccccc1-c1ccc(C(F)(F)F)cc1 | inactive |
| O=S(=O)(O)NC1CCCCC1 | inactive |
| CNC(=O)Oc1ccc2c(c1)[C@]1(C)CCN(C)[C@@H]1N2C | inactive |
| CCN(CC)CCCC(C)Nc1c2ccc(Cl)cc2nc2ccc(OC)cc12 (stereo not given) | inactive |
| COC(=O)[C@H]1[C@H]2C[C@@H]3c4[nH]c5cc(OC)ccc5c4CCN3C[C@H]2C[C@@H](OC(=O)COc2ccc(OC)cc2)[C@@H]1OC | inactive |
| COc1cc2[nH]c(=O)[nH]c(=O)c2cc1OC | inactive |
| CC[C@@]1(c2ccccc2)NC(=O)N(C)C1=O | inactive |
| O=c1cc[nH]c(=S)[nH]1 | inactive |
| Cc1cc(C(C#N)c2ccc(Cl)cc2)c(Cl)cc1NC(=O)c1cc(I)cc(I)c1O (stereo not given) | inactive |
